Screens: PubChem BioAssay, National Center for Advancing Translational Sciences (NCATS)
Compounds with a hit are over-represented: about 3.1% of the library has one in this group of screens.
Tau fibril FP = inhibitors of human tau fibril formation | K18 P301L tau heparin fibrillization, Alexa594 FP, 6 h | P10636 | Potency, µM (highest dose often 57.7 µM), hits mostly inhibitors | 280,000 tested, 0.39% active; note: nearly all actives have a fitted effect of over 55% in size
Target sequence (P10636 561-689 P618L limits assumed): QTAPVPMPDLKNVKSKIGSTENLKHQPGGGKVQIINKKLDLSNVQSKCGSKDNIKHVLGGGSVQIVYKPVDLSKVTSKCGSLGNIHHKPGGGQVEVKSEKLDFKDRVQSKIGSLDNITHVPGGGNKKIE
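Compound effects on tau fibrillization are measured by Alexa 594 fluorescence polarization (ex 555, em 632 nm). K18 P301L tau is used at 15 uM with 0.24 uM labeled tracer, and 20 uM heparin induces aggregation over 6 hr at 37 C.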
Tau ThT inhib = tau fibrillization inhibition (ThT binding); P10636; recombinant tau K18 P301L, heparin-induced fibrillization, ThT fluorescence; Potency, µM (highest dose often 57.4 µM), hits mostly inhibitors; 270,000 tested, 2.1% active; note: nearly all actives have a fitted effect of over 55% in size
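Heparin-induced (20 uM) aggregation of recombinant human K18 P301L tau, 15 uM unlabeled with 0.24 uM labeled, pH 7 acetate buffer, 6 hr at 37 C with compound. Fibrils quantified by 30 uM ThT fluorescence after 1 hr ambient incubation.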
TRb SRC2 PPI = disrupts binding of human TR beta to SRC2; P10828; TRbeta-SRC2 peptide binding, fluorescence polarization; receptor liganded with 1 µM T3; Potency, µM (top dose mostly 106 µM), usual class: inhibitors; 280,000 tested, 0.065% active; note: nearly all actives have a fitted effect of over 50% in size
Target sequence (P10828 whole entry, looked up): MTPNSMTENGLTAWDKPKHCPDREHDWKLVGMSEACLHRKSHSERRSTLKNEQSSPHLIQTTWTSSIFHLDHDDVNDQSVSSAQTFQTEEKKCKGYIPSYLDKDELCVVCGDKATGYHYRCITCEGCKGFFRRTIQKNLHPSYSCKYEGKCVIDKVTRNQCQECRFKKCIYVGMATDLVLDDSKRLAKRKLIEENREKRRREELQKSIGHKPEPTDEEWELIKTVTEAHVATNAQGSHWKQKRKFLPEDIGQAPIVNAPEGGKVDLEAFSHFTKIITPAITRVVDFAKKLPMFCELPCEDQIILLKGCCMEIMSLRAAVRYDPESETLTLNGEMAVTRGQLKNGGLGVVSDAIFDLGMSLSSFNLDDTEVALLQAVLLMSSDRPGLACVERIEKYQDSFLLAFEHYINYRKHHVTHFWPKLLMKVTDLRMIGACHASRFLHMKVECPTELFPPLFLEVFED
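Fluorescence polarization of 20 nM Texas Red SRC2 peptide with 0.6 uM human TRb ligand-binding domain, in Tris buffer with 1uM T3 and 5% DMSO. Incubated 5 hr ambient; normalized to unbound and bound controls.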
Tau fluor cs = counter-screen for tau fibril formation inhibitors | AID 1463 | tau K18 P301L (four-repeat tau fragment) Alexa594 fluorescence, heparin fibrillization | 280,000 tested, 0.93% active | Potency, µM (series often up to 57.7 µM); note: nearly all actives have a fitted effect of over 55% in size
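Human K18 P301L tau (15 uM unlabeled plus 0.24 uM Alexa 594-labeled, final) in 100 mM sodium acetate pH 7 was mixed with compound and 20 uM heparin and incubated 6 hr at 37 C.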
TexasRed fluor = Texas Red fluorescence interference in TRb-SRC2 counter-screen; 280,000 tested, 0.29% active; Potency, µM (doses to about 106 µM); AID 1479; TRb/SRC2 Texas Red total fluorescence interference; active = well fitted curve in either direction with a large enough effect; inconclusive = small, poorly fitted or top-dose-only effect
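Flags fluorescent or light-absorbing compounds by total fluorescence, S + 2P, at 555 nm excitation and 632 nm emission. Mixture: 20 nM Texas Red SRC2 peptide, 0.6 uM human TRb LBD, 1 uM T3, 5% DMSO; compound exposure 5 h at ambient temperature.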
A number is an active result; . = inactive; ? = inconclusive; / = no result given; [ ] = another dose, or the depositor's remark. Unless noted, calls come from the whole dose curve; as a rule, active = well fitted curve in the direction sought with a large enough effect; inconclusive = small, poorly fitted or top-dose-only effect, or another doubt; inactive = no such curve, though single readings can be large; an effect the other way counts as inactive or inconclusive.

SMILES	Tau fibril FP	Tau ThT inhib	TRb SRC2 PPI	Tau fluor cs	TexasRed fluor
C=CCOc1ccccc1CNc1cccc(F)c1	.	?	.	?	.
C=CC(=O)CC	/	/	.	/	.
COCCn1c(SCC(=O)Nc2sccc2C(N)=O)nnc1-c1ccncc1	.	.	.	.	.
COc1ccccc1NS(=O)(=O)c1cc(NC(=O)C(C)C)ccc1N1CCCCC1	.	.	.	.	.
CN1CCN(c2ccc(S(=O)(=O)N3CCCCC3)cc2[N+](=O)[O-])CC1	.	.	.	.	.
O=C(Nc1ccc2c(c1)OCCO2)c1cccc2nc3ccccc3nc12	.	4.5µM	.	?	.
Cc1ccccc1CS(=O)(=O)CCC(=O)NCCCN1CCN(c2ccccc2F)CC1	.	.	.	.	.
O=C1C2C3C=CC(C3)C2C(=O)N1CNc1ccc(O)cc1 (configuration not stated)	8.9µM	3.2µM	25µM	?	.
CCn1c(=O)c(=O)[nH]c2cc(C(=O)N3CCN(c4ccccc4F)CC3)ccc21	.	.	.	.	45µM[fluorescent]
CCOC(=O)c1c(C)[nH]c2ccc3c(c12)CN1CCc2cc(OC)ccc2[C@@H]1O3	.	?	.	.	.
O=C1N=C(O)CN1/N=C/c1ccc(-c2ccc([N+](=O)[O-])cc2)o1	.	10µM	.	.	.
O=C(N/N=C/c1ccc(-c2ccc([N+](=O)[O-])cc2)o1)C(O)c1ccccc1 (configuration not stated)	.	16µM	.	?	.
CC(=O)c1c(C)n(-c2cccc(C)c2)c2ccc(OC(=O)COc3ccccc3)cc12	.	.	.	.	.
O=C(O)c1ccc(N/N=C/c2ccc(-c3cccc(Cl)c3)o2)cc1	.	/	.	20µM[quencher]	.
CCCCc1c(O)nc(SCC(=O)c2ccccc2)n(-c2ccccc2OC)c1=O	.	.	.	.	.
O=C(Nc1nc2ccc(SC(F)F)cc2s1)c1ccc(NS(=O)(=O)c2ccc(F)c(F)c2)cc1	12.6µM	?	.	?	.
CC(C)c1ccc(S(=O)(=O)c2cnc(SCC(=O)Nc3cccc(C(F)(F)F)c3)nc2N)cc1	13µM	?	.	?	.
COc1cc(N/N=C/c2ccc(N(C)C)cc2)ncn1	.	?	.	?	.
COC(=O)NC(c1ccccc1)C(C#N)C(=O)OC (configuration not stated)	.[11.6 µM]	.[11.5 µM]	.[11.2 µM]	.[11.6 µM]	.[11.2 µM]
O=C1C(NS(=O)(=O)c2cccs2)=C(N2CCOCC2)C(=O)c2ccccc21	?	16µM	.	?	.
Cc1c(C)c2cc3c(c(C)c2oc1=O)OCN(CCc1ccccc1)C3	.	.	.	.	.
COc1ccc(CCNC2=C(Cl)C(=O)N(CCc3ccccc3)C2=O)cc1OC	.	?	.	.	.
O=[N+]([O-])c1cc(S(=O)(=O)N2CCCC2)ccc1NN=C1CCCCC1	.	.	.	.	.
O=C(OCn1ncc(Br)c(Br)c1=O)c1ccc(F)cc1	?	?	.	.	.
CCc1ccc(CNC(=O)c2nn(-c3ccc(C)cc3)c(=O)c3c2c2ccccc2n3C)cc1	.	.	.	.	.
SMILES	Tau fibril FP	Tau ThT inhib	TRb SRC2 PPI	Tau fluor cs	TexasRed fluor
Nc1nc2c(c(=O)[nH]1)C(c1cccc3ccccc13)C1=C(N2)c2ccccc2C1=O (configuration not stated)	.	10µM	.	?	.
Cc1occc1-c1nnc(-c2cc([N+](=O)[O-])cc([N+](=O)[O-])c2)o1	.	.	.	.	.
Cc1cc(Nc2ccccc2)n(-c2nc3ccccc3[nH]2)n1	.	?	.	25µM[quencher]	.
N#CC1=C(S)N=C(N)C(c2nc(-c3ccccc3)cs2)C12CCCC2 (configuration not stated)	?	28µM	.	?	.
O=C1C(NS(=O)(=O)c2ccc(Cl)cc2)=C(N2CCCCC2)C(=O)c2ccccc21	?	16µM	.	?	.
S=C(NNc1ccnc2cc(Cl)ccc12)Nc1ccc(Cl)cc1Cl	?	4µM	.	4µM[quencher]	.
O=c1cc(-c2ccccc2)oc2ccccc12	/	/	.	/	.
CC(C)COC(=O)/C(C#N)=C\c1ccc(-c2ccccc2Cl)o1	.	?	.	.	.
COc1cc(C)c(/C=C/C(C)=C/C=C/C(C)=C/C(=O)O)c(C)c1C	.	25.1µM	.	?	.
O=C(NCCn1cc(SCc2ccccc2)c2ccccc21)c1cccs1	?	?	.	5.6µM[quencher]	?
COc1ccc(Nc2cc(C(=O)NCCCN(C)Cc3ccccc3)c3ccccc3n2)cc1OC	?	?	.	28.2µM[quencher]	.
Cc1cc(SCC(=O)c2ccc(O)c(O)c2)nc2ccccc12	.	?	.	28µM[quencher]	.
Cc1ccc2nc(-c3ccc(Cl)c(NC(=O)c4cccc([N+](=O)[O-])c4C)c3)oc2c1	.	.	.	.	16µM[quencher]
Cc1ccc(NC(=O)Cn2c(=O)n(Cc3nc(-c4ccccc4)no3)c(=O)c3ccccc32)cc1C	?	.	.	.	.
CC(=O)n1cc(C(C[N+](=O)[O-])SCCN)c2ccccc21 (configuration not stated)	.	12.6µM	.	.	.
CC(C)C(=O)NC(c1ccccc1)c1cc([N+](=O)[O-])c2cccnc2c1O (configuration not stated)	.	?	.	.	.
O=C(CSc1nc(-c2ccccc2)[nH]c1-c1ccccc1)Nc1ccc2c(c1)OCCO2	.	?	.	10µM[quencher]	.
CC(/C=C/c1cccc([N+](=O)[O-])c1)=N\NC(=O)c1ccncc1	.	?	.	.	.
O=C(COc1ccc(Cl)cc1)Nc1ccc2nc(SCC(=O)N3CCOCC3)sc2c1	.	.	.	?	.
Cc1c(NC(=O)/C(C#N)=C/c2ccc(-c3ccccc3Cl)o2)c(=O)n(-c2ccccc2)n1C	.	?	.	.	.
O=C(Nc1cnc(N2CCC(N3CCCCC3)CC2)c(C(=O)O)c1)c1ccc(Br)cc1	.	.	.	.	.
CC1(C)CC[C@]2(C(=O)O)C(O)C[C@@]3(C)C(=CCC4[C@@]5(C)CCC(O)C(C)(C)C5CC[C@@]43C)C2C1 (some centres not stated)	.	.	.	.	.
O=c1oc2ccccc2cc1-c1csc(NN=C2CCCCC2)n1	.	?	.	25.1µM[quencher]	.
O=C(Cn1c(=O)c2cccn2c2ccccc21)NCCc1ccccc1	14µM	.	.	?	.
